# Several values for one entry are separate records, joined by “and”; a condition that tells them apart may be missing. Equal entries are not always repeated. Hit rate of the full screen: of about 4,400 compounds, about 390 (8.9%) showed an effect of 50% or more. This is one part of a sample in which strong results are shown more often than they occur.
# Tested on: Trypanosoma brucei
# Assay: DNDI: Inhibition of Human African Trypanosomiasis, SBRI 427, in vitro at 2 ug.mL-1
# Format: functional
row,Structure (SMILES),% inhibition
1,CC(C)N/C(=N\O)c1cccnc1Oc1ccccc1OCc1ccccc1,-14%
2,CC(C)c1ccc(Oc2ccc(/C(N)=N/O)cn2)cc1,23%
3,N/C(=N\O)c1ccnc(Oc2cccc3c2CCCC3)c1,7%
4,Cc1cc(Oc2ccc(/C(=N/O)NCc3cc(F)ccc3F)cn2)cc(C(C)C)c1,-14%
5,COc1cccc(Oc2ccc(/C(=N/O)NC3CCCCC3)cn2)c1,98%
6,Cc1ccccc1-c1nc(CN(C)C2CCCCC2)co1,10%
7,CC1CCN(/C(=N\O)c2ccnc(Oc3ccc(F)c(F)c3)c2)CC1,41%
8,CC(C)c1ccc(N/C(=N\O)c2ccc(Oc3ccc4oc5ccccc5c4c3)nc2)cc1,25%
9,Cc1ccc(/C(=N/O)NC2CC(C)CC(C)(C)C2)c(Oc2ccc(Cl)cc2-c2ccno2)n1 (centres undefined),16%
10,CCOc1ccccc1CN/C(=N\O)c1cccnc1Oc1ccc(OC)cc1,98%
11,c1ccc(CN2CCN(Cc3coc(-c4cccc5ccccc45)n3)CC2)cc1,18%
12,COc1ccc(Oc2nc(C)ccc2/C(=N/O)NC2CCC(C)CC2)cc1 (centres undefined),47%
13,COc1cc(C)ccc1Oc1ncccc1/C(=N/O)NCc1ccccn1,-7%
14,CC(C)(C)CN/C(=N\O)c1ccnc(Oc2cccc(F)c2)c1,76%
15,c1ccc2c(CNCc3coc(-c4cccc5ccccc45)n3)cccc2c1,14%
16,CCCN(CC1CC1)/C(=N\O)c1cccnc1Oc1ccccc1SC,30%
17,COc1ccc(CN/C(=N\O)c2cccnc2Oc2c(F)cccc2F)cc1,-7%
18,CCOc1ccc(-c2nc(CNc3ccc(OC)cc3)co2)cc1,-21%
19,CCC(C)(C)N/C(=N\O)c1ccc(Oc2ccc3oc4ccccc4c3c2)nc1,97%
20,CC(C)(C)COc1ncccc1/C(=N/O)N1CCCc2ccccc21,100%
21,O/N=C(/c1cccnc1Oc1ccccc1Cl)N1CCN(C2CCCC2)CC1,-2%
22,Cc1ccccc1CN/C(=N\O)c1cccnc1Oc1cccc(C)c1C,85%
23,Cc1ccc(/C(=N/O)NC2CCCCC2)c(OCc2cccc(F)c2)n1,-9%

row,Structure (SMILES),% inhibition
1,COc1ccc(Oc2cc(/C(=N/O)Nc3ccccc3)ccn2)cc1,15%
2,Cc1ccc(/C(=N/O)NCc2ccco2)c(Oc2ccc(F)cc2)n1,22%
3,O/N=C(\NC1CCc2ccccc21)c1cccnc1Oc1ccc(F)cc1Cl (centres undefined),9%
4,Cc1ccc(/C(=N/O)N2c3ccccc3CCC2C)c(Oc2cccc(F)c2)n1 (centres undefined),34%
5,CCC(NCc1coc(-c2cccc3ccccc23)n1)c1ccccc1 (centres undefined),64%
6,Cc1ccc2cccc(Oc3ccc(/C(=N/O)Nc4ccc(C(C)C)cc4)cn3)c2n1,8%
7,Cc1ccc(Oc2cc(/C(=N/O)N3CCN(c4ccc(F)cc4)CC3)ccn2)c2c1CCC2,31%
8,O/N=C(/c1cccnc1Oc1ccc2ccccc2c1)N1CCC2CCCCC2C1 (centres undefined),100%
9,Cc1cccc(Oc2ccc(/C(=N/O)NC3CCC(C)CC3)cn2)c1 (centres undefined),59%
10,CCN(/C(=N\O)c1ccnc(Oc2ccc(Cl)cc2)c1)C(C)C,74%
11,CC1CN(Cc2coc(-c3ccc(C(F)(F)F)cc3)n2)CC(C)O1 (centres undefined),12%
12,O/N=C(\NC1CCCCC1)c1cccnc1Oc1ccc2ccccc2c1,99%
13,N/C(=N\O)c1ccc(Oc2ccc3ccccc3c2)nc1,12%
14,Cc1ccc(/C(=N/O)NCCN2CCCC2)c(Oc2cccc(F)c2)n1,-3%
15,Fc1cccc(-c2nc(CN3CCC4CCCCC4C3)co2)c1 (centres undefined),0%
16,Cc1cccc(CNCc2coc(-c3ccc(O)cc3)n2)c1,-10%
17,COc1cc(-c2nc(Cn3ccnc3C)co2)cc(OC)c1OC,-1%
18,CC1CC(N/C(=N\O)c2ccc(Oc3c(F)c(F)cc(F)c3F)nc2)CC(C)(C)C1 (centres undefined),22%
19,CC(CCc1ccccc1)NCc1coc(-c2ccccc2Cl)n1 (centres undefined),8%
20,COCCN(/C(=N\O)c1ccc(Oc2ccc3oc4ccccc4c3c2)nc1)C(C)C,7%
21,CCOc1cccc(-c2nc(CNCc3cccc(OC)c3)co2)c1,-5%
22,CCN(CCNCc1coc(-c2ccccc2Br)n1)c1cccc(C)c1,-30%
23,Cc1cc(NCc2coc(-c3ccc(Cl)cc3Cl)n2)n(-c2ccccc2)n1,-4%

row,Structure (SMILES),% inhibition
1,Cc1cc(N)nn1Cc1coc(-c2cccc3ccccc23)n1,25%
2,COc1cc(C)ccc1Oc1ncccc1/C(=N/O)N(C)C1CCN(C)CC1,-9%
3,CCC(NCc1coc(-c2ccc(OC)cc2)n1)c1ccccc1 (centres undefined),12% and 8%
4,Clc1ccccc1-c1nc(CN2CCN(c3ccccn3)CC2)co1,4%
5,Cc1ccc(C(C)NCc2coc(-c3cccc4ccccc34)n2)cc1 (centres undefined),-2%
6,O/N=C(\Nc1ccccc1)c1ccc(Oc2ccc3ccccc3c2)nc1,-7%
7,N/C(=N\O)c1ccnc(Oc2cc(Cl)ccc2Cl)c1,20%
8,COc1ccc(Oc2cc(/C(=N/O)NCC(C)(C)C)ccn2)cc1,92%
9,Cc1cc(Oc2ccc(/C(=N/O)NC3CC3)cn2)cc(C(C)C)c1,62%
10,CCOC(=O)C1CCCN(Cc2coc(-c3ccccc3Cl)n2)C1 (centres undefined),4%
11,Cc1ccc(/C(=N/O)N2CCSCC2)c(OCc2cccc(F)c2)n1,-17%
12,Cc1ccc(/C(N)=N/O)c(Oc2ccc(F)c(Cl)c2)n1,20%
13,Cc1ccc(/C(=N/O)N2CCCc3ccccc32)c(Oc2ccc(F)c(F)c2)n1,21%
14,COc1cc(-c2nc(CNC3CCc4ccccc43)co2)cc(OC)c1OC (centres undefined),28%
15,Oc1ccc(-c2nc(CNC34C[C@H]5C[C@@H](C3)C[C@@H](C4)C5)co2)cc1,23%
16,COCCN(CCOC)Cc1coc(-c2ccc(C(C)(C)C)cc2)n1,-1%
17,C=CCN1CCN(/C(=N\O)c2ccc(C)nc2OCc2ccccc2F)CC1,3%
18,Cc1nccn1/C(=N\O)c1cccnc1OCC(C)C,-13%
19,CCC(CC)NCc1coc(-c2ccc(OC)cc2)n1,-11%
20,Cc1ccc(Oc2nc(C)ccc2/C(=N/O)N2CCC3CCCCC3C2)c(C)c1 (centres undefined),10%
21,Cn1nc(C(C)(C)C)cc1NCc1coc(-c2cccc3ccccc23)n1,25%
22,O/N=C(\NCc1ccncc1)c1cccnc1OCc1ccccc1F,-12%
23,COc1cc(-c2nc(CNCc3cccc4ccccc34)co2)cc(OC)c1OC,0%
